Laboratory results taken from PubChem BioAssay (Tox21).
Where “and” joins values, the source holds several entries; their conditions need not be identical. Equal values may be shown once. Calls of active or inactive are those of the source. Unless noted, the call rests on the fitted dose curve; in most records, active means well fitted curve in the direction sought with a large enough effect in the repeat runs; inconclusive means weak or mixed curves; inactive means no such curve, though single readings can be large; an effect the other way counts as inactive or inconclusive.

What was measured:
[1] = qHTS assay for small molecule agonists of the p53 signaling pathway (AID 651631; calls by dose curve; further: nearly all actives have a fitted effect of over 15% in size; further: potency means the concentration at half of the fitted maximal effect)
Outline: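 HCT-116 cells carrying a beta-lactamase reporter under p53 response elements were dosed with compound for 16 h at 37 °C. LiveBLAzer B/G FRET substrate was then added for 2 h at room temperature, and fluorescence intensity was read to detect pathway agonism.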

[2] = qHTS assay for small molecules that induce genotoxicity in human embryonic kidney cells expressing luciferase-tagged ATAD5 (AID 651632); further: nearly all actives have a fitted effect of over 15% in size; further: potency means the concentration at half of the fitted maximal effect
Outline: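 Luminescent reporter readout, HEK293T ATAD5-luc line: 16 hr drug exposure (37C, 5% CO2) followed by Amplite, 30 min RT.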

[3] = qHTS assay for small molecules that induce genotoxicity in human embryonic kidney cells expressing luciferase-tagged ATAD5 - cell viability (AID 651634; calls by dose curve; further: nearly all actives have a fitted effect of over 25% in size; further: potency means the concentration at half of the fitted maximal effect)
Outline: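 Viability read: CellTiter-Fluor fluorescence, 30 min at 37C. Cells: HEK293T, luciferase-tagged ATAD5. Exposure: 15.5 hr, 37C, 5% CO2, compound or DMSO vehicle.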

[4] = qHTS assay to test for compound auto fluorescence at 535 nm (green) in HEK293 cells (AID 720680)
[5] = qHTS assay to test for compound auto fluorescence at 460 nm (blue) in HepG2 cell free culture (AID 720685)
Outline: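 Compound (23 nL) or DMSO pinned into cell-free MEM with 10% FBS; blue fluorescence read at 405/460 nm excitation/emission, expressed as auto-fluorescence equivalency to triamterene.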

[6] = target: Glucocorticoid receptor (Homo sapiens) (UniProt P04150); assay: qHTS assay to identify small molecule antagonists of the glucocorticoid receptor (GR) signaling pathway (AID 720692; active means well fitted inhibition curve with a large enough effect in the signal ratio in the repeat runs, not every such curve was filed as active; inconclusive means weak or mixed curves, or effect the other way; inactive means no such curve, though single readings can be large or run the other way; the % refers to the signal ratio; further: potency means the concentration at half of the fitted maximal effect)
Outline: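 Inhibition of glucocorticoid signalling is measured in HeLa cells with a GRE-controlled beta-lactamase reporter; cells are co-treated with compound and 5 nM dexamethasone (final) for 18 h before FRET substrate readout.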

[7] = qHTS assay for identifying genotoxic compounds that show differential cytotoxicity against isogenic chicken DT40 cell lines with known DNA damage response pathways - wild type cell line (AID 743012); further: nearly all actives have a fitted effect of over 60% in size; further: potency means the concentration at half of the fitted maximal effect
Outline: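 First, wild type DT40 cells were plated at 300 per well and equilibrated about 0.5 h at 37 C/5% CO2. Next, compounds in DMSO were added and exposure lasted 40 h. Finally, CellTiter-Glo was added for 30 min at room temperature and luminescence recorded.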

[8] = qHTS assay for identifying genotoxic compounds that show differential cytotoxicity against isogenic chicken DT40 cell lines with known DNA damage response pathways - Rev3 mutant cell line (AID 743014); further: nearly all actives have a fitted effect of over 55% in size; further: potency means the concentration at half of the fitted maximal effect
[9] = qHTS assay to identify small molecule antagonists of the androgen receptor (AR) signaling pathway using the MDA cell line - cell viability counter screen (AID 743041; further: nearly all actives have a fitted effect of over 45% in size; further: potency means the concentration at half of the fitted maximal effect)
Outline: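 Same-well cytotoxicity was assessed by CellTiter-Fluor in MDA-kb2 AR-luc cells after 16 h of compound treatment under R1881 agonism.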

[10] = qHTS assay to identify small molecule antagonists of the thyroid receptor (TR) signaling pathway - cell viability counter screen (AID 743064); further: nearly all actives have a fitted effect of over 50% in size; further: potency means the concentration at half of the fitted maximal effect
Outline: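 GH3.TRE-Luc rat pituitary cells dosed after 4 hr plating, co-stimulated with T3 at 1 nM final, incubated 23.5 h at 37 C. Viability measured in the same wells by CellTiter-Fluor fluorescence after 30 min further at 37 C.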

[11] = system: thyroid hormone receptor (rat, GH3 cells); assay: qHTS assay to identify small molecule agonists of the thyroid receptor (TR) signaling pathway (AID 743066; calls by dose curve)
[12] = target: Estrogen receptor (Homo sapiens) (UniProt P03372); assay: qHTS assay to identify small molecule agonists of the estrogen receptor alpha (ER-alpha) signaling pathway (AID 743075; calls by dose curve;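 further: HEK293 GripTite cells with ER-alpha and UAS-driven beta-lactamase reporter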; further: potency means the concentration at half of the fitted maximal effect)
[13] = target: Estrogen receptor (Homo sapiens) (UniProt P03372); assay: qHTS assay to identify small molecule agonists of the estrogen receptor alpha (ER-alpha) signaling pathway using the BG1 cell line (AID 743079); further: nearly all actives have a fitted effect of over 20% in size; further: potency means the concentration at half of the fitted maximal effect
[14] = qHTS assay to identify small molecule antagonists of the estrogen receptor alpha (ER-alpha) signaling pathway using the BG1 cell line (AID 743080; calls by dose curve;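 further: BG1 cells stimulated with 17beta-estradiol alongside compound; series mostly up to about 70 µM; nearly all actives have a fitted effect of over 25% in size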)
Outline: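 Seeding, 24 h rest, compound transfer from DMSO, 17beta-estradiol addition, 21.5 h incubation, CellTiter-Fluor (30 min, 37 C), then ONE-Glo (30 min, room temperature): this sequence was run on BG1-Luc-4E2 reporter cells.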

[15] = qHTS assay to identify small molecule antagonists of the estrogen receptor alpha (ER-alpha) signaling pathway using the BG1 cell line - cell viability counter screen (AID 743081);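 further: compound given together with 17beta-estradiol as the ER stimulus; series mostly up to about 70 µM; nearly all actives have a fitted effect of over 45% in size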
[16] = target: Peroxisome proliferator-activated receptor gamma (Homo sapiens) (UniProt P37231); assay: qHTS assay to identify small molecule agonists of the peroxisome proliferator-activated receptor gamma (PPARg) signaling pathway (AID 743094; active means well fitted activation curve with a large enough effect in the signal ratio in the repeat runs, not every such curve was filed as active; inconclusive means weak or mixed curves, or effect the other way; inactive means no such curve, though single readings can be large or run the other way; the % refers to the signal ratio)
Outline: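 Compounds dissolved in DMSO were added to PPARg UAS-bla HEK293H cells for 17 h at 37C, and reporter expression was quantified by fluorescence intensity after 1 h with LiveBLAzer B/G FRET substrate.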

[17] = qHTS assay to identify small molecule phospholipidosis (PLD) inducers (AID 1259344; active means well fitted curve in the direction sought with a large enough effect; inconclusive means small, poorly fitted or top-dose-only effect, or another doubt; inactive means no such curve, though single readings can be large; an effect the other way counts as inactive or inconclusive)
Outline: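 Quantitative HTS in HepG2: compound plus LipidTOX Red dye for 24 h, paraformaldehyde fixation with Hoechst 33342, widefield high-content imaging; amiodarone as positive and DMSO as negative control.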

[18] = qHTS assay to identify small molecule antagonists of the thyroid receptor (TR) signaling pathway (AID 743065); further: nearly all actives have a fitted effect of over 55% in size; further: potency means the concentration at half of the fitted maximal effect
Outline: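 GH3.TRE-Luc rat pituitary cells (two TREs driving luciferase) were dosed with compound, then stimulated with 1 nM T3 (final) for 23.5 h at 37 C. ONE-Glo luminescence was the read-out, with CellTiter-Fluor fluorescence as the cytotoxicity counter-screen.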

[19] = target: Estrogen receptor (Homo sapiens) (UniProt P03372); assay: qHTS assay to identify small molecule antagonists of the estrogen receptor alpha (ER-alpha) signaling pathway (AID 743069; active means well fitted curve in the direction sought with a large enough effect in the signal ratio in the repeat runs, not every such curve was filed as active; inconclusive means weak or mixed curves, or effect the other way; inactive means no such curve, though single readings can be large or run the other way; the % refers to the signal ratio)
Outline: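 Reporter cells (ER-alpha-bla, HEK293 background) are conditioned overnight in stripped-serum medium (2% charcoal-stripped FBS). Compound and 17beta-estradiol exposure runs 18 hr at 37C, 5% CO2.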

[20] = qHTS assay for small molecule disruptors of the mitochondrial membrane potential (AID 720635); further: potency means the concentration at half of the fitted maximal effect
Outline: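 HepG2 cells exposed to compound 1 hr at 37C, then Mito-MPS dye 30 min. Ratio read of aggregate (540/590 nm) versus monomer (490/535 nm) fluorescence.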
On the % scale 0 is the no-effect control and ±100 the full control effect.

Peroxisome proliferator-activated receptor gamma (Homo sapiens), sequence (P37231 whole entry, looked up): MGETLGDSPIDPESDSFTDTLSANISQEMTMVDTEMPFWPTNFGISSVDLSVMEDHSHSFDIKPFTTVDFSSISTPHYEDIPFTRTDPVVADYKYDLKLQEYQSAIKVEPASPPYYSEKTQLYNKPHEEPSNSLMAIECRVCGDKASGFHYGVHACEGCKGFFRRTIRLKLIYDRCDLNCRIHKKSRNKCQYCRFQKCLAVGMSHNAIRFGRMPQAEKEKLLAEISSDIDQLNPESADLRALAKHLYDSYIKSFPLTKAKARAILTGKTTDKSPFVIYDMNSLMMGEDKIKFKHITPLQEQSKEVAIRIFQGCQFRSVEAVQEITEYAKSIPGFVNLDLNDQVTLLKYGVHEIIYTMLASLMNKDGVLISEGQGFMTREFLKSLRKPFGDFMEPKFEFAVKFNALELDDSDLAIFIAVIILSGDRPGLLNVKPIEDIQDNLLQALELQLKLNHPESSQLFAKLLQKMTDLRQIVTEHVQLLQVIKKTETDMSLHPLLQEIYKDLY
Glucocorticoid receptor (Homo sapiens), sequence (P04150 whole entry, looked up): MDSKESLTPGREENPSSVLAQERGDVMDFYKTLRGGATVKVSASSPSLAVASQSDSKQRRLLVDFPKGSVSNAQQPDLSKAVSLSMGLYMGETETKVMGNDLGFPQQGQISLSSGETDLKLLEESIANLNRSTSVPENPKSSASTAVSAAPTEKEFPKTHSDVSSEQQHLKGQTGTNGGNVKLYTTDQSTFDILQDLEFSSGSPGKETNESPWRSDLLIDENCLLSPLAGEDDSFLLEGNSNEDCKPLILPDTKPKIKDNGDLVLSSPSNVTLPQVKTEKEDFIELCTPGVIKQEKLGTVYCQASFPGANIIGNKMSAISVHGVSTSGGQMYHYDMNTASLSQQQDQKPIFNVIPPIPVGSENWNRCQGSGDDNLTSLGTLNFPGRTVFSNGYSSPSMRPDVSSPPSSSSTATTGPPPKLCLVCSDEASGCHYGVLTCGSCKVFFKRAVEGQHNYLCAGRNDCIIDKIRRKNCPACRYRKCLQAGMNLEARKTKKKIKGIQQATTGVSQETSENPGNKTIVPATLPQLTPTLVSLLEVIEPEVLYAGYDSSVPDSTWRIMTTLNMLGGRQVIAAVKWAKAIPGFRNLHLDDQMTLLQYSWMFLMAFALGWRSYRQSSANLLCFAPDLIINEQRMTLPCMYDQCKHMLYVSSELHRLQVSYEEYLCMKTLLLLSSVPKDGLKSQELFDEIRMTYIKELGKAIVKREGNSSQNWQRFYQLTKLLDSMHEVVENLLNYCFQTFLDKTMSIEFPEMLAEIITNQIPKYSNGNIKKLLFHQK
Estrogen receptor (Homo sapiens), sequence (P03372 whole entry, looked up): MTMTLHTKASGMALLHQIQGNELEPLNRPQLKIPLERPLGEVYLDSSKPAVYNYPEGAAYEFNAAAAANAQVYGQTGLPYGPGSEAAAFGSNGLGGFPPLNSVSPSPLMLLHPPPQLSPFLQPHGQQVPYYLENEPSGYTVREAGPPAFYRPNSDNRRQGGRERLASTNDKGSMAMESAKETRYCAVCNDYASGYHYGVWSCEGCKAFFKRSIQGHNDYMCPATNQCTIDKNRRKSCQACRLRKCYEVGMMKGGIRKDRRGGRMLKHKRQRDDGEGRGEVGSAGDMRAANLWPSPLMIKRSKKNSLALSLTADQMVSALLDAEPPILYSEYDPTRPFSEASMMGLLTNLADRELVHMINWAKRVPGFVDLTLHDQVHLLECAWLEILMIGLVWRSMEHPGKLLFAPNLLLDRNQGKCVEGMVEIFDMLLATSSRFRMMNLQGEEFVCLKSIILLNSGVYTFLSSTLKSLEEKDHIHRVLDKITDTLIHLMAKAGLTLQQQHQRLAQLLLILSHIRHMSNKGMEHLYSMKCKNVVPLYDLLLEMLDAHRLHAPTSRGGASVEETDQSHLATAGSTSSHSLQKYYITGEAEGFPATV

C[C@]12CCC(=O)C[C@@H]1CC[C@@H]1[C@@H]2CC[C@@]2(C)[C@H]1CC[C@]2(C)O
active: Potency [6] 8.49 µM | Potency [12] 0.477 µM [inconclusive] | Potency [13] 0.15 µM
inactive: Potency [1] | Potency [2] | Potency [3] | Potency [4] | Potency [5] | Potency [7] | Potency [8] | Potency [9] | Potency [10] | Potency [11] | Potency [14] | Potency [15] | Potency [16] | Potency [17]

CCNC1(c2cccs2)CCCCC1=O (stereo not given)
inactive: Potency [1] | Potency [2] | Potency [6] | Potency [7] | Potency [8] | Potency [9] | Potency [10] | Potency [18] | Potency [11] | Potency [19] | Potency [12] | Potency [13] | Potency [14] | Potency [15] | Potency [16] | Potency [17]

C/C=C(\CC)C(=O)NC(N)=O
inactive: Potency [1] | Potency [2] | Potency [3] | Potency [20] | Potency [4] | Potency [5] | Potency [6] | Potency [7] | Potency [8] | Potency [9] | Potency [10] | Potency [18] | Potency [11] | Potency [19] | Potency [12] | Potency [14] | Potency [15] | Potency [16] | Potency [17]
active: Potency [13] 29.8 µM

CN[C@@]1(c2ccccc2Cl)CCCCC1=O
inactive: Potency [1] | Potency [2] | Potency [3] | Potency [4] | Potency [5] | Potency [6] | Potency [7] | Potency [8] | Potency [9] | Potency [10] | Potency [18] | Potency [11] | Potency [19] | Potency [12] | Potency [13] | Potency [14] | Potency [15] | Potency [16] | PLD induction [17] -4.46% [at 7.66 µM]

C=CCN1CC[C@]23c4c5ccc(O)c4O[C@H]2[C@@H](O)C=C[C@H]3[C@H]1C5
inactive: Potency [2] | Potency [20] | Potency [5] | Potency [8] | Potency [9] | Potency [10] | Potency [18] | Potency [11] | Potency [15] | Potency [16] | Potency [17]

Oc1cc[c]([Hg][Cl])cc1
inactive: Potency [5] | Potency [15] | Potency [17]
active: Potency [1] 23.7 µM | Potency [2] 4.22 µM and 8.41 µM | Potency [3] 11.9 µM and 13.3 µM | Potency [20] 11.9 µM | Potency [7] 422 nM and 596 nM | Potency [8] 750 nM and 841 nM | Potency [9] 11.9 µM and 13.3 µM | Potency [10] 596 nM and 841 nM | Potency [18] 422 nM and 531 nM | Potency [12] 21.3 µM [inconclusive]

CN1C(=O)CC(=O)N(c2ccccc2)c2cc(Cl)ccc21
inactive: Potency [1] | Potency [3] | Potency [20] | Potency [4] | Potency [6] | Potency [8] | Potency [9] | Potency [10] | Potency [18] | Potency [11] | Potency [19] | Potency [12] | Potency [13] | Potency [14] | Potency [15] | Potency [16] | Potency [17]

C[C@@H](Cc1ccccc1)NCCC(c1ccccc1)c1ccccc1
active: Potency [8] 5.07 µM | Potency [10] 11.4 µM
inactive: Potency [1] | Potency [2] | Potency [3] | Potency [4] | Potency [5] | Potency [19] | Potency [12] | Potency [13] | Potency [14] | Potency [17]

Oc1ccc2c3c1O[C@H]1[C@@H](O)C=C[C@H]4[C@H](C2)NCC[C@@]341
inactive: Potency [1] | Potency [2] | Potency [3] | Potency [4] | Potency [8] | Potency [9] | Potency [18] | Potency [11] | Potency [15] | Potency [17]

CNc1ccc(C(=O)CC(O)CCC(C)C2OC(=O)CC(O)CC(=O)CC(O)CC(O)CC(O)CC(O)CC3(O)CC(O)C(C(=O)OC)C(CC(O[C@@H]4O[C@H](C)[C@@H](O)[C@H](N)[C@@H]4O)/C=C/C=C/C=C/C=C/C=C/C=C/C=C/C2C)O3)cc1 (stereo not given in full)
active: Potency [20] 16.8 µM
inactive: Potency [3] | Potency [4] | Potency [5] | Potency [6] | Potency [9] | Potency [10] | Potency [11] | Potency [19] | Potency [12] | Potency [13] | Potency [14] | Potency [15] | Potency [17]

c1cc2c(c(NC3=NCCN3)c1)CCCC2
inactive: Potency [1] | Potency [2] | Potency [3] | Potency [20] | Potency [4] | Potency [5] | Potency [6] | Potency [9] | Potency [11] | Potency [15]

O=c1c2ccccc2[se]n1-c1ccccc1
inactive: Potency [2] | Potency [4] | Potency [5] | Potency [12] | Potency [15] | Potency [17]
active: Potency [20] 22.1 µM | Potency [7] 5.31 µM | Potency [8] 8.41 µM | Potency [10] 23.7 µM | Potency [18] 23.7 µM

COC(=O)[C@]12CCC(C)(C)C[C@H]1[C@H]1C(=O)C=C3[C@@]4(C)C=C(C#N)C(=O)C(C)(C)[C@@H]4CC[C@@]3(C)[C@]1(C)CC2
active: Potency [3] 2.98 µM | Potency [20] 3.76 µM | Potency [9] 6.68 µM | Potency [10] 1.68 µM | Potency [18] 0.473 µM | Potency [12] 3.01 µM [inconclusive]
inactive: Potency [4] | Potency [17]

O=C1C[C@@H]2OCC=C3CN4CC[C@]56c7ccccc7N1[C@H]5[C@H]2[C@H]3C[C@H]46 (tested in a mixture with another compound)
inactive: Potency [1] | Potency [3] | Potency [20] | Potency [4] | Potency [8] | Potency [9] | Potency [10] | Potency [18] | Potency [11] | Potency [15] | Potency [17]

C[C@@H]1[C@H](O)[C@@H](C)/C=C/C=C/CC/C=C/C=C/C=C/C=C/[C@H](O[C@H]2O[C@@H](C)[C@H](O)[C@@H](N)[C@H]2O)CC2O[C@](O)(C[C@@H](O)[C@H](O)CC[C@@H](O)C[C@@H](O)C[C@@H](O)CC(=O)O[C@H]1C)C[C@H](O)[C@H]2C(=O)O
inactive: Potency [3] | Potency [4] | Potency [5] | Potency [8] | Potency [9] | Potency [10] | Potency [18] | Potency [11] | Potency [19] | Potency [12] | Potency [13] | Potency [14] | Potency [16] | Potency [17]

CC1(C)C(C=C(Cl)Cl)C1C(=O)OCc1cccc(Oc2ccccc2)c1 (stereo not given)
inactive: Potency [1]

Nc1ccc(N)c2ccccc12
active: Potency [6] 24.5 µM
